Columns and labels:
Assay in all cases: pooled miR-30 sensor sort-seq; sequence = guide strand
Details in all cases: shRNA
RGS13 = biological target: RGS13
RGS6 = biological target: RGS6
RFX3 = biological target: RFX3
RGS9 = biological target: RGS9
RET = biological target: RET
RHBDL3 = biological target: RHBDL3
RHOF = biological target: RHOF
RHOH = biological target: RHOH
Further: reference of the scale not given here.

TTAATTGAACTACATAGGCTTG
sensor-assay potency score (higher = more potent) (RGS13): -0.858

TAATCTCAAGTGATAGTCGTGA
sensor-assay potency score (higher = more potent) (RGS6): 0.294

TTCTAGTCTCTGAACCATGTTG
sensor-assay potency score (higher = more potent) (RFX3): -0.714

TTTCAAACAATGTCTGTCGATC
sensor-assay potency score (higher = more potent) (RGS6): -0.513

TTTGACACACACACACAGGGAA
sensor-assay potency score (higher = more potent) (RGS6): 0.653

ATGATAGTCTCTCTTGTCGAAC
sensor-assay potency score (higher = more potent) (RGS13): -1.51

TTGAGAATGAGATTCTTGGGGT
sensor-assay potency score (higher = more potent) (RGS9): 0.816

TTCTGCTTCATAATCTGCCAGT
sensor-assay potency score (higher = more potent) (RGS6): -0.422

TAATCTGCCAGTTCCAGCCTTG
sensor-assay potency score (higher = more potent) (RGS6): -0.407

TTGACAACAGTCGACCTTCAGG
sensor-assay potency score (higher = more potent) (RFX3): -0.926

TTGTTGTACTGGTACTTGCTGT
sensor-assay potency score (higher = more potent) (RFX3): -0.28

TTCCTGATGATAGTCTCTCTTG
sensor-assay potency score (higher = more potent) (RGS13): -0.749

TTTTGGTACATTTCTGACTTTA
sensor-assay potency score (higher = more potent) (RGS13): -0.566

TCAAACGTCGACATTTTCGGAT
sensor-assay potency score (higher = more potent) (RGS6): -0.513

TCTGACTTTAGAAATCTGGGGT
sensor-assay potency score (higher = more potent) (RGS13): 0.865

TTAAATTTTCAAAAGACTGGGC
sensor-assay potency score (higher = more potent) (RGS13): -0.0917

TTGGATATCTTGGAAACCCAGT
sensor-assay potency score (higher = more potent) (RET): -0.723

TTATTTTGCATTGTCCTCTTAC
sensor-assay potency score (higher = more potent) (RGS6): -0.243

TTGAAGATTCACAACAACGTCC
sensor-assay potency score (higher = more potent) (RFX3): 0.274

TTAATGAACATAATAGTAGGAA
sensor-assay potency score (higher = more potent) (RGS13): 0.19

TTGAATATTCTCGTCACTGTGC
sensor-assay potency score (higher = more potent) (RGS13): 0.436

TAGTCTCTCTTGTCGAACTGTC
sensor-assay potency score (higher = more potent) (RGS13): -0.609

AATTTGACAACAGTCGACCTTC
sensor-assay potency score (higher = more potent) (RFX3): 0.318

TTGTTGTTCGGATTGCTCCATT
sensor-assay potency score (higher = more potent) (RFX3): -0.745

TTTTCAAACAATGTCTGTCGAT
sensor-assay potency score (higher = more potent) (RGS6): -0.396

TAGAGTTTGTTTTCAATCCATG
sensor-assay potency score (higher = more potent) (RET): -0.723

TTAAGTGTTGTAAAAATCCTTC
sensor-assay potency score (higher = more potent) (RFX3): -0.411

TAAACTTTCAGCCACTTTGGAC
sensor-assay potency score (higher = more potent) (RGS6): -0.804

TAGGTTTCACATGCCATCCAGA
sensor-assay potency score (higher = more potent) (RGS13): -0.935

TTGGTATAGACAGTATCGCTTC
sensor-assay potency score (higher = more potent) (RFX3): -0.105

TAAATTTTCAACTTAAGCCCAA
sensor-assay potency score (higher = more potent) (RFX3): 0.019

TTGTCATCTTGCATCTTTGTAA
sensor-assay potency score (higher = more potent) (RGS6): -0.676

TAAATCACCAAACTCGCCCATG
sensor-assay potency score (higher = more potent) (RFX3): -0.686

TAGAAATTCTGCTCCACCGTGA
sensor-assay potency score (higher = more potent) (RGS13): 0.617

TAGAATTTGACAACAGTCGACC
sensor-assay potency score (higher = more potent) (RFX3): -0.732

ATAGTCTCTCTTGTCGAACTGT
sensor-assay potency score (higher = more potent) (RGS13): -0.257

TCTGTCTTGTCTTTTTTCCGGT
sensor-assay potency score (higher = more potent) (RGS6): 0.0231

TTTCTTTTTGATATTTCGCTTG
sensor-assay potency score (higher = more potent) (RGS9): -0.178

TAGGCTGACAAAATCCTGGTAG
sensor-assay potency score (higher = more potent) (RHBDL3): 0.858

TTGCAGAACATCACTTCCTGTC
sensor-assay potency score (higher = more potent) (RGS9): 0.603

TTAGGCTGACAAAATCCTGGTA
sensor-assay potency score (higher = more potent) (RHBDL3): 0.00913

ATGAGCAGCGAGGTCTTGCCGC
sensor-assay potency score (higher = more potent) (RHOF): -1.07

TGAACTGGCACTTCATGCCTGA
sensor-assay potency score (higher = more potent) (RHBDL3): 0.0699

TAGTCTTCTTGCCCGGCCGTGT
sensor-assay potency score (higher = more potent) (RHOF): -1.09

TCCAGGTAGAGAGCAGCTCGGA
sensor-assay potency score (higher = more potent) (RHOF): -1.54

AAACTTGGCGGAACATTCCAGG
sensor-assay potency score (higher = more potent) (RHOF): -0.805

AAACTGATCAAACAGGACTTTC
sensor-assay potency score (higher = more potent) (RHBDL3): -1.76

TTCACTTGTAGAGTGTAGTTAG
sensor-assay potency score (higher = more potent) (RHOH): 0.0342

TTTTTGACAGCAACGACTGTTT
sensor-assay potency score (higher = more potent) (RGS9): -0.217

ATCCGCAGCAGCTTGAACTGGC
sensor-assay potency score (higher = more potent) (RHBDL3): -0.0826

TACTTCTCGAACACCGATGGGG
sensor-assay potency score (higher = more potent) (RHOF): 0.0393

TCCATGAAGACGTCCACCCCTG
sensor-assay potency score (higher = more potent) (RHOH): -1.1

TTCCATGGCATTGACGCAGGAG
sensor-assay potency score (higher = more potent) (RHOH): 0.27

TAGCAGATGAGCACGAGGTGGG
sensor-assay potency score (higher = more potent) (RHOF): 0.0207

TTCCTTTTCATATTCTTCCAAA
sensor-assay potency score (higher = more potent) (RGS9): -0.756

TTCAGCTCCTTCCTGCCCGGAC
sensor-assay potency score (higher = more potent) (RHOF): -0.816

TTGAACTGGCACTTCATGCCTG
sensor-assay potency score (higher = more potent) (RHBDL3): 0.341

TTGCCTGTGCTAATGTAGCCTG
sensor-assay potency score (higher = more potent) (RHBDL3): -0.542

AAATCCACCACAGTGACTGGTC
sensor-assay potency score (higher = more potent) (RHBDL3): 0.238

AAGGTCTCGGAGGTGAAGCGCA
sensor-assay potency score (higher = more potent) (RHOH): -0.81

— the OligoGym collection
